We go through 50 compounds from PubChem BioAssay (Tox21).

Structures are written as SMILES. “And” between values parts separate entries of the source, which are not always exact repeats. Equal values may be shown once. Records with an inconclusive call do not appear. The source made the active and inactive calls. Calls come from the whole dose curve; as a rule, active = well fitted cell-killing curve with a large enough effect in the repeat runs; inconclusive = weak or mixed curves, or effect the other way; inactive = flat fitted curve, though single readings scatter.

Experiment [1] can be described thus: cAMP Responsive Elements (CRE) small molecule antagonists, cell-based qHTS assay: qHTS cell viability counter screen (AID 2060913). Note: nearly all actives have a fitted effect of over 40% in size. A digest of the protocol: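 CRE-bla HEK293T cells (2,000/well, 18 h) given compound plus NKH477 0.25 uM final for 3 h at 37C; viability counter-screen by CellTiter-Glo luminescence in same wells after 30 min.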
Experiment [2] is described as follows: cAMP Responsive Elements (CRE) small molecule agonists, cell-based qHTS assay: qHTS cell viability counter screen (AID 2060914).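 Note: viability read after 3 h of compound exposure; nearly all actives have a fitted effect of over 50% in size.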 A digest of the protocol:
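HEK 293T CRE-bla; DMEM + 10% dialyzed FBS, 25 mM HEPES; 18 h pre-incubation; compound 3 h, 37 °C/5% CO2; CellTiter-Glo added after reporter read; luminescence after 30 min RT.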
Potency is the fitted concentration of half-maximal effect.

For `CCC[Si](OC)(OC)OC`, the Potency entry in experiment [1] and in experiment [2] was “inactive” in each case.

Turning to `Cc1cc(NS(=O)(=O)c2ccc(N)cc2)no1`, the Potency result in experiment [1] and in experiment [2] was “inactive” in each case.

For `OCCN(CCO)c1cccc(Cl)c1`, the Potency entry in experiment [1] and in experiment [2] was “inactive” in each case.

As to `CCCCCCCCCCCCCBr`, the Potency entry in experiment [1] and in experiment [2] was “inactive” each time.

Turning to `CC(C(=O)O)c1ccc2c(c1)Cc1cccnc1O2` (stereo not given), the Potency entry in experiment [1] and in experiment [2] was “inactive” in each case.

Consider `Cc1cc(C(C)(C)C)c(O)c(C)c1CC1=NCCN1`, for which the Potency result in experiment [1] and in experiment [2] was “inactive” each time.

Consider `CC1=CC=C(C(C)C)CC1`, for which the Potency entry in experiment [1] and in experiment [2] was “inactive” throughout.

As for `N#CC1(c2ccc(F)cc2)CCC(=O)CC1`, the Potency entry in experiment [1] and in experiment [2] was “inactive” throughout.

With `C[C@@H]1C[C@H]2[C@@H]3C[C@H](F)C4=CC(=O)C(Cl)=C[C@]4(C)[C@@]3(F)[C@@H](O)C[C@]2(C)[C@@]1(O)C(=O)CO`, the Potency result in experiment [1] and in experiment [2] was “inactive” each time.

As for `COc1cc2nc(N3CCN(C(=O)C4COc5ccccc5O4)CC3)nc(N)c2cc1OC` (stereo not given), the Potency result in experiment [1] and in experiment [2] was “inactive” in each case.

As to `CCCCC(CC)COCC1CO1` (stereo not given), the Potency entry in experiment [1] and in experiment [2] was “inactive” each time.

In the case of `O=C(C(Cl)Cl)N1CCOC12CCCCC2`, the Potency result in experiment [1] and in experiment [2] was “inactive” throughout.

Regarding `CC(C)(O)c1ccc(C(C)(C)O)cc1`, the Potency entry in experiment [1] and in experiment [2] was “inactive” throughout.

Turning to `CCCCCCC(O)CCCCCCCCCCC(=O)OC` (stereo not given), the Potency entry in experiment [1] and in experiment [2] was “inactive” in each case.

On to `CCOc1c(N2CCOCC2)cnn(C)c1=O`, for which the Potency result in experiment [1] and in experiment [2] was “inactive” throughout.

For `CC/C(C)=N/O`, the Potency result in experiment [1] and in experiment [2] was “inactive” throughout.

With `O=C1C=CCCC1`, the Potency entry in experiment [1] and in experiment [2] was “inactive” throughout.

For `O=C1CCCCCCCCCCC1`, the Potency entry in experiment [1] and in experiment [2] was “inactive” in each case.

Take `O=[Si]=O`: the Potency result in experiment [1] and in experiment [2] was “inactive” each time.

Consider `CCO[Si](OCC)(OCC)c1ccccc1`, for which the Potency entry in experiment [1] and in experiment [2] was “inactive” in each case.

Take `CCO[Si](CC(C)C)(OCC)OCC`: the Potency entry in experiment [1] and in experiment [2] was “inactive” each time.

As for `Nc1ccc(Oc2ccc(Cl)cc2)cc1`, the Potency entry in experiment [1] and in experiment [2] was “inactive” in each case.

`Nc1ccc(Cl)cc1[N+](=O)[O-]`: the Potency entry in experiment [1] and in experiment [2] was “inactive” each time.

Consider `O=C(Nc1ccc([N+](=O)[O-])cc1)Nc1ccc([N+](=O)[O-])cc1`, for which the Potency entry in experiment [1] and in experiment [2] was “inactive” in each case.

As to `CCCCOC(=O)C(C)OC(=O)CCC` (stereo not given), the Potency entry in experiment [1] and in experiment [2] was “inactive” throughout.

For the compound `NC(=O)NNC(N)=O`, the Potency result in experiment [1] and in experiment [2] was “inactive” throughout.

With `C=CCSSCCC`, the Potency entry in experiment [1] and in experiment [2] was “inactive” each time.

Consider `O=S(=O)(Oc1ccc(Cl)cc1)c1ccccc1`, for which the Potency result in experiment [1] and in experiment [2] was “inactive” each time.

Consider `CCCCOC(=O)CCCCCCCC(=O)OCCCC`, for which the Potency entry in experiment [1] and in experiment [2] was “inactive” in each case.

On to `Nc1c2c(nc3c1CCC3)CCCC2`, for which the Potency result in experiment [1] and in experiment [2] was “inactive” throughout.

Take `CC(C)n1nc(-c2cc3cc(O)ccc3[nH]2)c2c(N)ncnc21`: the Potency entry in experiment [1] and in experiment [2] was “inactive” each time.

Regarding `Oc1cccc(O)c1O`, the Potency result in experiment [1] and in experiment [2] was “inactive” in each case.

With `O=Cc1cc(O)ccc1Br`, the Potency result in experiment [1] and in experiment [2] was “inactive” each time.

With `CNS(=O)(=O)c1cc(C(=O)N2CCC(CCN3C4CCC3CC(n3c(C)nc5ccccc53)C4)(c3cccc(F)c3)CC2)c(Cl)cc1F` (stereo not given), the Potency entry in experiment [1] and in experiment [2] was “inactive” each time.

For the compound `CCCCCCCCO`, the Potency result in experiment [1] and in experiment [2] was “inactive” throughout.

As for `CCC(O)C(C)(C)C` (stereo not given), the Potency result in experiment [1] and in experiment [2] was “inactive” in each case.

On to `Clc1ccc2c(c1)CCc1cccnc1C2=C1CCNCC1`, for which the Potency entry in experiment [1] and in experiment [2] was “inactive” each time.

Turning to `C[C@H](CCC(=O)O)[C@H]1CC[C@H]2[C@@H]3C(=O)C[C@@H]4CC(=O)CC[C@]4(C)[C@H]3CC(=O)[C@]12C`, the Potency result in experiment [1] and in experiment [2] was “inactive” each time.

As for `CCCCCCCCCCCCCCCCCCOCC(O)CO` (stereo not given), the Potency result in experiment [1] and in experiment [2] was “inactive” throughout.

Regarding `CCCCCCCCCCCCCC[N+](C)(C)Cc1ccccc1`, the Potency in experiment [1] was 55.3 µM (active) and 26.6 µM (active) and 15.8 mM (active); in experiment [2], 22 µM (active) and 11.9 µM (active).

Turning to `CCC(=O)O[C@H]1[C@H](O[C@@H]2[C@@H](C)[C@H](O[C@H]3C[C@@](C)(OC)[C@@H](O)[C@H](C)O3)[C@@H](C)C(=O)O[C@H](CC)[C@@](C)(O)[C@H](O)[C@@H](C)C(=O)[C@H](C)C[C@@]2(C)O)O[C@H](C)C[C@@H]1N(C)C`, the Potency result in experiment [1] and in experiment [2] was “inactive” in each case.

In the case of `c1ccc(-c2nc[nH]c2-c2ccccc2)cc1`, the Potency result in experiment [1] and in experiment [2] was “inactive” each time.

As to `NC(=O)CC[C@@H](N)C(=O)O`, the Potency entry in experiment [1] and in experiment [2] was “inactive” each time.

As to `C[N+](C)(C)CC[N+]1(C)Cc2c(Cl)c(Cl)c(Cl)c(Cl)c2C1`, the Potency entry in experiment [1] and in experiment [2] was “inactive” throughout.

Consider `CCCN(CCC)C(=O)C(CCC(=O)O)NC(=O)c1ccccc1` (stereo not given), for which the Potency result in experiment [1] and in experiment [2] was “inactive” each time.

In the case of `C=C(C)C(=O)OCCC[Si](OC)(OC)OC`, the Potency entry in experiment [1] and in experiment [2] was “inactive” each time.

Turning to `NC(=O)Nc1ccc(Cl)cc1`, the Potency entry in experiment [1] and in experiment [2] was “inactive” in each case.

For the compound `Cc1onc(-c2ccccc2Cl)c1C(=O)N[C@@H]1C(=O)N2[C@@H]1SC(C)(C)[C@@H]2C(=O)O`, the Potency entry in experiment [1] and in experiment [2] was “inactive” in each case.

For `CC(C)CC(=O)CC(C)CC(C)C` (stereo not given), the Potency result in experiment [1] and in experiment [2] was “inactive” each time.

For the compound `C=CC(=O)OCCOCCOCC`, the Potency entry in experiment [1] and in experiment [2] was “inactive” in each case.
